According to PubChem BioAssay (NCATS):
Results filed as inconclusive are left out. Where a call stands in place of a potency, no number is given. Calls of active or inactive are those of the source. Calls come from the whole dose curve; as a rule, active = well fitted curve in the direction sought with a large enough effect; inconclusive = small, poorly fitted or top-dose-only effect, or another doubt; inactive = no such curve, though single readings can be large or run the other way.

Biological target: Calcium and integrin-binding protein 1 (Homo sapiens) (UniProt Q99828)
Assay: Validation qHTS for Identification of Calcium Integrin Binding protein 1 (CIB1) Competitor (AID 1508618)
Settings: CIB1-GST / FITC-alphaIIb peptide fluorescence polarization; series mostly up to 114 µM
Description: Assay Provider: Ulhas P. Naik, PhD
Sidney Kimmel Medical College
Thomas Jefferson University, Philadelphia, PA
Primary function of platelets is to maintain hemostasis. At the site of vascular injury, platelets adhere to adhesive proteins such as collagen and von Willebrand factor. Adherent platelets are activated and generate soluble platelet agonists such as thrombin, ADP and thromboxane A2. Following exposure of circulating platelets to these agonists, results in platelet shape change, granule secretion and activation of platelet integrin alphaIIb-beta3. Ligand binding to activated integrin alphaIIb-beta3 triggers outside-in signaling, leading to platelet aggregation, stabilization of platelet plug, and clot retraction. Upon atherosclerotic plaque rupture also causes platelet plug formation, which underlies a number of cardiovascular diseases such as myocardial infraction and stroke. A number of anti-platelet drugs such as aspirin, clopidogrel, prasugrel, vorapaxar, and eptifibatide are currently available to prevent the thrombotic complications. However, these anti-platelet agents have several limitations including inherent variability in individual responses, developing resistance, and serious bleeding side effects. For these reasons they are not suitable for long-term protection. Based on the experiences with current anti-platelet drugs, it appears that the most useful therapeutic approach is to intersect the secondary responses such as integrin outside-in signaling or recruitment of platelets by TxA2 and secreted ADP. Compounds, which can largely preserve the primary hemostatic function of platelets but inhibit secondary response will be most desired therapeutic agents for treatment of cardiovascular disease.
CIB1 is a calcium integrin binding protein, which specifically interact with the alphaIIb subunit of integrin alphaIIb-beta3. Binding of CIB1 to alphaIIb regulates the outside-in signaling in platelets, which is needed for thrombus stabilization and thrombus growth. […] Therefore, we propose that discovery of a small molecule that can prevent the association of CIB1 and alphaIIb-beta3 will be a potential anti-platelet agent that can block the thrombus formation without undue effect on hemostasis.
To develop fluorescence polarization (FP) assay using fluorescently labeled alphaIIb peptide and CIB1 protein. Using FP assay characterize the binding affinity, competitive inhibition, and acceptable Z factor (0.5 to1) in order to perform the HTS to identify small molecule compound that can prevent CIB1 binding to platelet integrin alphaIIbbeta3. This assay is screened against the NCATS LOPAC library to validate the amenability of the assay to qHTS.
[1] Naik MU, Nigam A, Manrai P, et al. CIB1 deficiency results in impaired thrombosis: the potential role of CIB1 in outside-in signaling through integrin alpha IIb beta 3. J Thromb Haemost. 2009;7(11):1906-1914. doi:10.1111/j.1538-7836.2009.03581.
SEQUENCE No. (1, 2, 3, etc.); […] (e.g., Cells, Incubation, Reagent, etc.); VALUE and DESCRIPTION.
1; Reagent; 3 uL; Protein or buffer (4/3x)
2; Compound; 46 nL; Control inhibitor / compound library
3; Time; 15 min; Room temperature incubation
4; Reagent; 1 uL; Fluorescent labeled peptide (4x)
5; Time; 1000 rpm; Centrifuge
6; Time; 15 min; Room temperature incubation
7; Detection; Ex 480/ Em 540; ViewLux Fluorescence Read
NOTES (numbers refer to sequence above)
1; Protein Mixture: C1B1-GST (final concentrations of 1 uM). Buffer composition: 5 mM HEPES pH 7.4, 125 mM NaCl, 5 mM CaCl2, 0.01% Tween20.
2; Control Inhibitor: unlabeled peptide (final concentration range 17.4 nM to 572 uM). Compound Library final concentration range 18.3 nM to 114 uM.
3; Room temperature incubation.
4; Fluorescent Labeled Peptide: FITC-aIIb (final concentration of 100 nM). Sequence of alphaIIb peptide: Acetyl-[…]-FITC (purity is 95.83%).
6; Room temperature incubation.
[…]
Potency is the fitted concentration of half-maximal effect.

Sequence of Calcium and integrin-binding protein 1 (Homo sapiens) (Q99828 whole entry, looked up): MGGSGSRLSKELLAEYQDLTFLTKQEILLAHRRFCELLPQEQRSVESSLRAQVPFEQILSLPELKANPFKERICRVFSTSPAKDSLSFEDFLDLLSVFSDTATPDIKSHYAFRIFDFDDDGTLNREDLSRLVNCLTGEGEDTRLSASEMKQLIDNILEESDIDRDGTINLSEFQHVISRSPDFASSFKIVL

Question: For `NC(=O)c1cnccn1`, which Potency is on record?
Answer: inactive

Question: How did the Potency turn out when `Cc1oncc1C(=O)Nc1ccc(C(F)(F)F)cc1` was run?
Answer: inactive

Question: With `CCCc1nn(C)c2c(=O)[nH]c(-c3cc(S(=O)(=O)N4CCN(C)CC4)ccc3OCC)nc12` as the compound, how does the Potency read?
Answer: inactive

Question: Which Potency does the source give for `CCC(C)N(C)C(=O)c1cc2ccccc2c(-c2ccccc2Cl)n1` (stereo not given) here?
Answer: inactive

Question: `Nc1ccc(S(=O)(=O)Nc2ccnn2-c2ccccc2)cc1` was tested. Which Potency did it give?
Answer: inactive

Question: `Cc1cn[nH]c1` was tested. Which Potency did it give?
Answer: inactive

Question: How did the Potency turn out when `O=C(O)CCc1ccc(NCc2cccc(Oc3ccccc3)c2)cc1` was run?
Answer: inactive

Question: Which Potency does the source give for `CCn1cc(C(=O)O)c(=O)c2cc(F)c(N3CCNC(C)C3)c(F)c21` (stereo not given) here?
Answer: inactive

Question: How did the Potency turn out when `N[C@@H]1CONC1=O` was run?
Answer: inactive

Question: For `NNCCc1ccccc1`, which Potency is on record?
Answer: inactive

Question: `CCOC(=O)N1CCC(=C2c3ccc(Cl)cc3CCc3cccnc32)CC1` was tested. Which Potency did it give?
Answer: inactive

Question: With `CC(C)(C)NCC(O)c1ccc(O)c(CO)c1` (stereo not given) as the compound, how does the Potency read?
Answer: inactive

Question: For `C1COC(NC(C2CC2)C2CC2)=N1`, which Potency is on record?
Answer: inactive

Question: For `Nc1nc2c(ncn2COCCO)c(=O)[nH]1`, which Potency is on record?
Answer: inactive

Question: `O=c1[nH]cnc2[nH]ncc12` was tested. Which Potency did it give?
Answer: inactive

Question: Which Potency does the source give for `Cn1cnc([N+](=O)[O-])c1Sc1ncnc2nc[nH]c12` here?
Answer: inactive

Question: `O=c1n(CCCN2CCN(c3cccc(Cl)c3)CC2)nc2ccccn12` was tested. Which Potency did it give?
Answer: inactive

Question: How did the Potency turn out when `c1ccc([C@H]2CN3CCSC3=N2)cc1` was run?
Answer: inactive

Question: Which Potency does the source give for `O=NN(CCCl)C(=O)NCCCl` here?
Answer: inactive

Question: `CC(C)C[C@H](NC(=O)[C@@H](O)[C@H](N)Cc1ccccc1)C(=O)O` was tested. Which Potency did it give?
Answer: inactive

Question: With `Cc1cc2c(C(C)C)c(O)c(O)c(C=O)c2c(O)c1-c1c(C)cc2c(C(C)C)c(O)c(O)c(C=O)c2c1O` as the compound, how does the Potency read?
Answer: 22.4 µM (active)

Question: How did the Potency turn out when `Cc1cccc(-c2[nH]c(C(C)(C)C)nc2-c2ccc3nccnc3c2)n1` was run?
Answer: inactive

Question: With `NCCc1ccc(O)c(O)c1` as the compound, how does the Potency read?
Answer: inactive

Question: With `OC(CCN1CCCCC1)(c1ccccc1)C1CC2C=CC1C2` (stereo not given) as the compound, how does the Potency read?
Answer: inactive

Question: For `NS(=O)(=O)c1cc2c(cc1Cl)NC=NS2(=O)=O`, which Potency is on record?
Answer: inactive

Question: With `NC(N)=NC(=O)c1nc(Cl)c(N)nc1N` as the compound, how does the Potency read?
Answer: inactive

Question: How did the Potency turn out when `CC(C[N+](C)(C)C)OC(N)=O` (stereo not given) was run?
Answer: inactive

Question: Which Potency does the source give for `CCCCNc1cc(C(=O)O)cc(S(N)(=O)=O)c1Oc1ccccc1` here?
Answer: inactive

Question: Which Potency does the source give for `Cc1[nH]c(=O)c(C#N)cc1-c1ccncc1` here?
Answer: inactive

Question: For `CCc1cncnc1N1CCN(Cc2nc3ccc(C(F)(F)F)cc3[nH]2)CC1`, which Potency is on record?
Answer: inactive

Question: How did the Potency turn out when `CS(=O)(=O)c1cccc(CNc2nc(Nc3ccc4c(c3)CCC(=O)N4)ncc2C(F)(F)F)c1` was run?
Answer: inactive

Question: `NCCCC(N)(C(=O)O)C(F)F` (stereo not given) was tested. Which Potency did it give?
Answer: inactive

Question: `Nc1nc2ccc(OC(F)(F)F)cc2s1` was tested. Which Potency did it give?
Answer: inactive

Question: `O=C(O)COCCN1CCN(C(c2ccccc2)c2ccc(Cl)cc2)CC1` (stereo not given) was tested. Which Potency did it give?
Answer: inactive

Question: For `O=C1CCC(N2C(=O)c3ccccc3C2=O)C(=O)N1` (stereo not given), which Potency is on record?
Answer: inactive

Question: With `CC(C)NCC(O)COc1ccc(COCCOC(C)C)cc1` (stereo not given) as the compound, how does the Potency read?
Answer: inactive

Question: `Clc1cccc(Cl)c1NC1=NCCN1` was tested. Which Potency did it give?
Answer: inactive

Question: With `CCCC(CCC)C(=O)O` as the compound, how does the Potency read?
Answer: inactive

Question: How did the Potency turn out when `CC(=O)Oc1ccccc1C(=O)O` was run?
Answer: inactive

Question: Which Potency does the source give for `NC[C@H](O)c1ccc(O)c(O)c1` here?
Answer: inactive
